FMDV inh – antivirals against foot and mouth disease virus | 1.2% of 410,000 active | AID 1159524 | FMDV antiviral cell-based qHTS | Potency, µM (titrated, usually from 57.9 µM), without a hit: top-dose activity change, negative = inhibition, hits mostly inhibitors; calls by dose curve; tested in HEK293T cells; note: read-out not given here; potency is the fitted concentration of half-maximal effect; % is set by controls: 0 for no effect and ±100 for the full control effect; nearly all actives have a fitted effect of over 45% in size
MARV entry inh – inhibitors of Marburg virus binding or cell entry. Marburg virus pseudotyped entry inhibition, cell reporter. Potency, µM (highest dose often 37.8 µM), inactives show at the highest dose activity change, negative = inhibition, hits mostly inhibitors. 1.8% of 300,000 active; calls by dose curve; tested in HEK293 cells; note: potency is the fitted concentration of half-maximal effect; % is set by controls: 0 for no effect and ±100 for the full control effect
LASV entry inh – inhibitors of Lassa virus binding or cell entry | Lassa virus pseudotype entry inhibition, cell reporter | Potency, µM (top dose mostly 37.9 µM), without a hit: top-dose activity change, negative = inhibition, usual class: inhibitors | 1.2% of 300,000 active | AID 540256; calls by dose curve; tested in HEK293 cells; note: potency is the fitted concentration of half-maximal effect; % is set by controls: 0 for no effect and ±100 for the full control effect; nearly all actives have a fitted effect of over 50% in size
SARS PLpro yeast – blocks SARS-CoV papain-like protease in a yeast assay; 0.19% of 330,000 active; S. cerevisiae expressing SARS-CoV PLpro, growth rescue; Potency, µM (doses to about 32.9 µM), without a hit: at the top dose activity, positive = growth rescue, actives largely listed as activators; AID 485353; calls by dose curve; note: potency is the fitted concentration of half-maximal effect; 0% is about no effect; nearly all actives have a fitted effect of over 55% in size
HCV inh – blocks hepatitis C virus; Huh7.5.1 HCVcc-Cre infection, luciferase reporter, 44 h; Potency, µM (series often up to 41.8 µM), without a hit: at the top dose activity change, negative = inhibition, most hits filed as inhibitors; 3.4% of 340,000 active; active = well fitted inhibition curve with a large enough effect; inconclusive = small, poorly fitted or top-dose-only effect, or another doubt; inactive = no such curve, though single readings can be large or run the other way; note: potency is the fitted concentration of half-maximal effect; % is set by controls: 0 for no effect and ±100 for the full control effect
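A cell-based infection assay in which seeded cells (1,000 per well) receive test compound after 4 h, are inoculated with HCVcc-Cre at approximately 0.5 moi, and are incubated 44 h before luminescence detection.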
HCMV inh – inhibitors of human cytomegalovirus; 4.5% of 410,000 active; activity change, negative = inhibition, % at 57.5 µM; HFF cells, HCMV-luciferase reporter, 72 h; stronger effect = lower value; AID 1259415; in the data active = activity change below about -60%; inconclusive = no clear call, values can overlap the other calls; inactive = above about -39%; note: % is set by controls: 0 for no effect and ±100 for the full control effect
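After 16 h attachment at 37C, HFF cells received test compound and HCMV-luciferase (1 PFU/cell); reporter luminescence read 72 h later, data normalized against buffer-only and known inhibitor Salinomycin.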
An asterisk follows results filed as active; ? = inconclusive; . = not tested or not shown; [ ] = dose if it differs, or a comment. Most compounds without a hit are left out; they make up all but 8% or so of the library.

SMILES | FMDV inh | MARV entry inh | LASV entry inh | SARS PLpro yeast | HCV inh | HCMV inh
Cc1cccc(C(=O)NCc2cn3cccc(C)c3n2)c1 | -11% | ? | -22%[46.1 µM] | . | . | 9
COc1ccc2cc(C(=O)C3CCCN(C4CCOCC4)C3)ccc2c1 (stereo not given) | 2% | 7.9µM* | 2%[46.1 µM] | 0% | -19% | 8
Cc1oc(-c2ccc(Cl)cc2)nc1CN1CCC(C(=O)N2CCN(Cc3ccccc3)CC2)CC1 | 0% | 6% | . | -13% | -21% | -32
CCOC(=O)c1nc(Nc2ccc(N3CCOCC3)cc2)c2ccccc2n1 | -14% | ? | 8% | 0% | -21% | -34
CC(=O)Nc1ccccc1-c1nc(CNC(=O)c2cc(C)ccc2C)c(C)o1 | -8% | . | . | . | . | .
ClCc1cc2ccccc2nc1Cl | 28µM* | -6%[46.1 µM] | -16% | -3% | ? | 67
COc1ccccc1N1CCN(C(=O)CSc2nc(-c3ccc(C(C)C)cc3)no2)CC1 | -6% | . | ? | . | . | 7
CC(C)Oc1ccccc1C1CC(=O)Nc2cc3c(cc21)OCCO3 (stereo not given) | ? | ? | ? | 1% | ? | -103*
N/C(=N\OC(=O)N1CCOCC1)c1ccc(Cl)cc1 | 16% | 10µM* | ? | 3% | 2% | -31
Cn1c(O)c(/C=C2\N=c3ccccc3=C2CCNC(=S)NC2CC2)c(=O)n(C)c1=O | 13µM* | 7%[46.1 µM] | -9%[46.1 µM] | -2% | 7% | 16
CCOC(=O)c1c(CN(C)C)oc2cc(CN(C)C)c(O)c(CSc3ccccc3)c12 | -20% | 10µM* | -10% | 0% | -22% | -4
COc1ccc(C(=O)NC(=S)Nc2cc3oc4ccccc4c3cc2OC)cc1 | -16% | ? | 3%[46.1 µM] | 5% | 6% | -22
CCOC(=O)N1CCN(CC(=O)Nc2ccc(Oc3ccccc3)cc2)CC1 | ? | -27% | 0.56µM* | 1% | -17% | -29
COc1ccc(C(=O)NC(c2ccccc2Cl)c2cc(Cl)c3cccnc3c2O)cc1 (stereo not given) | -13% | . | ? | . | . | -98*
CCOC(=O)C1=C(CN2CCC(C(=O)OCC)CC2)NC(=O)NC1c1ccc(Cl)cc1 (stereo not given) | -30% | -3%[46.1 µM] | 2%[46.1 µM] | . | . | 4
CCOc1ccc(/C=C/C(=O)c2ccc(-c3ccccc3)cc2)cc1 | -8% | ? | 13% | -1% | 29% | -61*
O=C(Nc1ccc(-c2nnn(CC(=O)N3CCN(C(=O)c4ccco4)CC3)n2)cc1)c1ccc(F)cc1 | -16% | . | . | -1% | 10µM* | -14
Cc1cc(=O)n(Cc2cccc(Br)c2)c2c1c(C)nn2-c1ccccc1 | -8% | . | 8%[46.1 µM] | . | . | 7
CCCNC(=O)N1[C@@H]2Cn3c(cccc3=O)[C@H]1[C@@H](C(=O)NCC(F)(F)F)[C@@H]2CO | . | . | . | . | . | 9
Cc1c(OCC(=O)NCc2ccccn2)ccc2c(-c3ccccc3)cc(=O)oc12 | -19% | . | . | -2% | 12% | 4
O=C(CN1CCN(CCN2C(=O)c3cccc4cccc(c34)C2=O)CC1)c1ccc(Cl)cc1 | . | -20% | 0% | -17% | ? | .
FC(F)(F)c1cccc(NC(=S)NC2CCCC2)c1 | -21% | ? | -3% | -45% | 9% | -64*
CCn1cc(C(=O)NCCc2ccccc2)c(=O)c2cc(S(=O)(=O)N(C)C3CCCCC3)ccc21 | 34% | -14%[46.1 µM] | 23%[46.1 µM] | . | . | 2
Cc1ccc(NC(=O)c2ccc(OCc3c(C)noc3C)cc2)nc1 | ? | . | . | -6% | 11µM* | ?
CC1(CSc2ccccc2)CC(=O)N1 (stereo not given) | -4% | . | . | . | . | -79*
SMILES | FMDV inh | MARV entry inh | LASV entry inh | SARS PLpro yeast | HCV inh | HCMV inh
CC(=O)N1N=C(c2ccccc2)CC1c1cn(Cc2ccccc2)c2ccccc12 (stereo not given) | 32µM* | ? | ? | -19% | 25µM* | -87*
Cc1cccc(NC(=O)C2CCCN2S(=O)(=O)c2ccc3nc(-c4ccccc4)[nH]c3c2)c1 (stereo not given) | -26% | . | -23%[46.1 µM] | . | . | -27
CCCCOc1c(Br)cc(CNCCCN2CCOCC2)cc1OC | -6% | ? | ? | -10% | 4µM* | -24
O=C(N/N=C/c1cc(Br)ccc1OC(=O)c1ccc(Br)cc1)c1ccncc1 | 0% | 1µM* | 5.6µM* | -3% | 3.2µM* | -16
Cc1ccc(S(=O)(=O)CC2CSc3nc4ccccc4n32)cc1 (stereo not given) | ? | ? | ? | -1% | ? | -72*
Cc1ccc(CNC(=O)c2cc3c(=O)n4ccccc4nc3n(Cc3ccco3)c2=N)cc1 | ? | 3% | 11% | -2% | ? | -26
CN(Cc1cc(Br)cc(Br)c1N)C1CCCCC1 | -11% | . | . | . | . | 0
CN1CCN(C(=O)c2cc3nc(-c4ccccc4)cc(-c4ccccc4)n3n2)CC1 | 73% | -19% | 14% | -3% | 11µM* | -2
CC(=O)Nc1ccc(C(=O)N2CCCC(n3cc(C(=O)NCC(C)C)nn3)C2)cc1 (stereo not given) | 3% | . | . | . | . | .
O=C(Nc1ccc2c(c1)OCCO2)c1cc2ccccc2o1 | -35% | 4µM* | 7.9µM* | -11% | 22µM* | 117
Cc1ccc(C(=O)c2cn(Cc3cccc(Cl)c3)c3nc(C)ccc3c2=O)cc1 | -21% | ? | -11%[46.1 µM] | . | . | -8
O=C(NCCc1ccccc1)C(=O)NCC(c1cccnc1)N1CCN(c2ccc(F)cc2)CC1 (stereo not given) | ? | . | ? | . | . | -24
Cc1cnc(NC(=O)c2ccc(OCC3CCCO3)cc2)s1 (stereo not given) | -83% | ? | 1.8µM* | 0% | -19% | 17
COc1cccc(-n2ccnc2SCC(=O)Nc2ccc(Cl)c(Cl)c2)c1 | -7% | . | 0%[46.1 µM] | . | . | -61*
CCOc1ccc(S(=O)(=O)NCCc2c(C)[nH]c3c(Cl)cccc23)cc1C | 15% | -15%[46.1 µM] | -21%[46.1 µM] | . | . | ?
Cc1ccc(-c2nnc(NCCCO)c3ccccc23)cc1 | -16% | . | . | -2% | ? | 29
CCCN(CCC)C(=O)Cn1c(=O)n(-c2ccc(CC)cc2)c(=O)c2c3c(sc21)CCC3 | -16% | 8%[46.1 µM] | 8%[46.1 µM] | . | . | -14
Cc1c(C(=O)N(C)C2CCOC2)sc2ncnc(NCc3ccc4c(c3)OCO4)c12 (stereo not given) | 11% | . | . | . | . | .
CC(C)(C)NC(=O)COC(=O)c1snc(C(=O)NC2CCCCC2)c1N | ? | -13% | ? | -3% | 7.1µM* | ?
Cc1cc(C(=O)NCC2CCC3(CCN(Cc4ccc5ccccc5c4)CC3)O2)n(C)n1 (stereo not given) | -29% | . | . | . | . | .
COc1ccc(/C=C/C(=O)Nc2ccc(OC)nc2)cc1 | 2% | 0% | 19% | -76% | -27% | 2
O=C(NN(c1ccccc1)c1ccccc1)c1ccc([N+](=O)[O-])o1 | 0% | ? | -17%[46.1 µM] | 1% | ? | -93*
O=C(Nc1ccc2c(c1)C(=O)OC2)c1ccc(C(F)(F)F)cc1 | 1% | 1%[46.1 µM] | 4% | 0% | 3% | -12
COc1cccc(NC(=O)c2ccc(S(=O)(=O)NCc3cccnc3)cc2)c1 | 0% | -31%[46.1 µM] | ? | -1% | 10µM* | -61*

Assay outcomes: PubChem, National Center for Advancing Translational Sciences (NCATS)
